Results as given in the supplement of paper PMC6555819.

System: RARb homodimer (NR concentration 270 nM)
Assay: PBM binding z-score (relative to random genomic background probes); higher = stronger binding; sequences stand for … in GC…GCGATTGACAGCGTAGAATGAAGG
How it was run: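 Binding buffer was PBS pH 7.4 with 2% milk, 0.02% Triton X-100, 1 mM DTT, 0.2 mg/mL BSA and 0.4 mg/ml salmon testes DNA. In it, ligand-free nuclear receptor dimers were incubated 1 h on custom Agilent 4×180K protein-binding microarrays carrying double-stranded probes. Antibodies against each partner (one per run) detected binding, and z-scores were calculated against random background probes after regression normalization of scanned fluorescence.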

Row | Sequence | PBM binding z-score
1 | CAAACTAGGTCACAGAGGTCACAGTCCGTGCGTA | 5.65
2 | GGAGACAGGTGAAACGCAGGTAACTCAGGGTGGC | 0.55
3 | CCTATTAGTTGATCATAAGGGCAACCGAAGCTCG | 1.43
4 | GGAACGAGGGCATTTGAGTTGATAGCATGGCGAT | 0.691
5 | GCTTACGGGTCATAGGTTATAGCATGAATAGAAT | 2.49
6 | TCTTGTAGATCAAGCAGGTTAAGGAAGCCTGAGT | 0.203
7 | CCAAGTTGGTCAAGGTCACACACGCTATAGGTAC | 4.47
8 | CCTAACAGGCCAATCTGGGTCACTCAAGGCTTGA | 2.38
9 | GCTAGCAGGCCATTTGGTTCACTCAATGACGGGC | -0.301
10 | ACTCGGAGGACAAAGGTCAGAGCAACGCCAGTGA | 4.24
11 | ATCTCTAGGTAAAGATAGATCAGTGAATGCAAAT | -0.493
12 | AGAATGAGGTTACCAAAGATCACGGAAACGCTTG | 1.02
13 | TCAAATAGGTAATACAGGTGAAAGTCGGCATCTA | 0.557
14 | CCGACTGGGGCAAAGGATACCATACTCAGTACGA | 0.263
15 | CTCGTAAGGTCGGTTGAGGTGAGTATACGGATAA | 1.99
16 | GCGATTGGGGCATCAGCAGGTTACCATAACTTAA | 0.917
17 | ATCTCTAGGTAAGACTCAGGTCAGTGAAGAACGC | 2.52
18 | TCATATAGGTAAACAGGTGGAAGTCCGTAAGTTA | 0.247
